# Records with an inconclusive call do not appear. Values without a mark were called inactive. Calls come from the whole dose curve; as a rule, active = well fitted cell-killing curve with a large enough effect in the repeat runs; inconclusive = weak or mixed curves, or effect the other way; inactive = no such curve, though single readings can be large or run the other way.
# Test: qHTS assay to identify small molecule antagonists of the peroxisome proliferator-activated receptor gamma (PPARg) signaling pathway - cell viability counter screen (AID 743194); note: nearly all actives have a fitted effect of over 55% in size
# Conditions: PPARg-bla HEK293H viability, CellTiter-Glo luminescence, 17 h, co-treated with 50 nM rosiglitazone; series mostly up to 62.6 µM; activity change, negative = cytotoxicity: at the top concentration
# Source text: U.S. Tox21 Program National Center for Advancing Translational Sciences [NCATS] NIH Chemical Genomics Center [NCGC] U.S. Environmental Protection Agency [EPA] National Institutes of Environmental Health Sciences [NIEHS] National Toxicology Program [NTP] U.S. Food and Drug Administration [FDA] Tox21 Assay Overview: The peroxisome proliferator-activated receptors (PPARs) are lipid-activated transcription factors of the nuclear receptor superfamily with three distinct subtypes namely PPAR alpha, PPAR delta (also called PPAR beta) and PPAR gamma (PPARg). All these subtypes heterodimerize with Retinoid X receptor (RXR) and these heterodimers regulate transcription of various genes. PPAR-gamma receptor (glitazone receptor) is involved in the regulation of glucose and lipid metabolism. To identify the compounds that activate PPAR-gamma signaling, GeneBLAzer PPAR gamma UAS-bla HEK293H cell line (Invitrogen, Carlsbad, CA, USA) containing a beta-lactamase reporter gene under the control of an Upstream Activator Sequence (UAS) was used to screen the Tox21 compound library. The cytotoxicity of the Tox21 compound library against the PPARg-bla cell line was tested in parallel by measuring the cell viability using CellTiter-Glo assay in the same wells.
# Tox21 Assay Protocol Summary: PPARg-bla cells were dispensed at 3000 cells/5uL/well in 1536-well black wall/clear bottom plates using a Multidrop Combi (Thermo Fisher Scientific, Waltham, MA) dispenser. After the assay plates were incubated at 37 C and 5% CO2 for 5 h, 23 nL of compounds dissolved in DMSO, positive controls or DMSO only was transferred to the assay plate by a Pintool station (Kalypsys, San Diego, CA), followed by addition of 1ul Rosiglitazone (50 nM, final concentration in the wells). The assay plates were incubated at 37 C for 17 h, and then 1 uL of LiveBLAzerTM B/G FRET substrate was added using a Bioraptr Flying Reagent Dispenser (FRD) workstation (Beckman Coulter, Indianapolis, IN, USA). The assay plates were incubated at room temperature for 1 h and fluorescence intensity was measured by an Envision plate reader (PerkinElmer, Shelton, CT). For cell viability readout that measures cytotoxicity, 4 ul/well of CellTiter-Glo reagent was added into the assay plates using a Flying Reagent Dispenser. After 30 min incubation at room temperature, the luminescence intensity in the plates was measured using a ViewLux plate reader (PerkinElmer).
# % is set by controls: 0 for no effect and ±100 for the full control effect.
row,Compound,"activity change, negative = cytotoxicity"
1,NNC(=O)OCc1ccccc1,-14.5%
2,CCCCN(CCCC)CCCCCCN(CCCC)CCCC,6.67%
3,CC1(C)S[C@@H]2[C@H](NC(=O)Cc3ccccc3)C(=O)N2[C@H]1C(=O)O (tested in a mixture with another compound),-1.89%
4,COCc1nnc(-c2ccc[n+]([O-])c2)n1-c1c(Cl)c(Cl)cc2[nH]c(=O)c(=O)[nH]c12,8.96%
5,Cc1ccc2cccnc2c1,18.4%
6,CC(CC(=O)Cl)CC(C)(C)C (stereo not given),1.2% [at 81.1 µM]
7,CC(=O)Nc1ccc(OCCOCCOc2ccc(NC(C)=O)cc2)cc1,0.0327%
8,COc1ccc(Cl)cc1C,11.1% [at 81.1 µM]
9,O=C1CC2(CCCC2)CC(=O)N1CCNCC1COc2ccccc2O1 (stereo not given),11.5%
10,BrCCOc1ccccc1,1.1% [at 81.1 µM]
11,CC(C)(C)C(=O)CC(=O)C(C)(C)C,-6.36% [at 81.1 µM]
12,CCCCN=C(N)N=C(N)N,9.58%
13,Cc1ccc(Br)cc1,-17.9%
14,Cc1cc(C)c(N)c(Cl)c1,-0.642%
15,CCCCCCCC(=O)N(C)C,12.3%
16,N#CC1(N)CCCCC1,3.46% [at 81.1 µM]
17,CC1=C(O)C(=O)CO1,10.4%
18,CCO/C=C1\N=C(c2ccccc2)OC1=O,-4.89%
19,N[C@H]1C(O)O[C@H](CO)[C@@H](O)[C@@H]1O (stereo not given in full),12.9%
20,CN(C)CCc1c[nH]c2ccc(C[C@H]3COC(=O)N3)cc12,2.68%

row,Compound,"activity change, negative = cytotoxicity"
1,CCOC(=O)CC(C(C)=O)C(C)=O,1.92%
2,CC(C)OC(=O)C(C(=O)OC(C)C)=C1SC=CS1,-0.866%
3,CCCC(=O)CC,13.8% [at 81.1 µM]
4,C[Si](C)(C)O[Si](O)(O)O,6.9%
5,CC1(C)CC(N)CC(C)(C)N1,2.3%
6,O=S(=O)(O)c1cc(I)c(O)c2ncccc12,2.95%
7,C=CCN1CCc2nc(N)sc2CC1,-18%
8,CCCCN1C(=O)c2ccccc2C1=O,-0.132% [at 81.1 µM]
9,CC(C)CC(O)Cc1ccccc1 (stereo not given),4.11%
10,COCCCOc1cc(C[C@@H](C[C@H](N)[C@@H](O)C[C@H](C(=O)NCC(C)(C)C(N)=O)C(C)C)C(C)C)ccc1OC,-8.9%
11,COc1cc(C(=O)NC2CCCNC2)cc(OC)c1OC (stereo not given),-0.583%
12,Cc1ccc(NC(N)=O)cc1,-16.9% [at 81.1 µM]
13,O=C1c2ccccc2C(=O)N1CO,-1.16% [at 81.1 µM]
14,C=CCn1cc[n+](C)c1,2.45% [at 81.1 µM]
15,CC(C)(C)OC=O,11.8% [at 81.1 µM]
16,O=C(O)Cc1ccccc1Oc1ccc(Cl)cc1Cl,11.9%
17,O=C(O)Cc1c(Cl)ccc(Cl)c1Cl,-0.304%
18,NC[C@H]1O[C@H](O[C@H]2[C@H](O)[C@@H](O[C@H]3O[C@H](CO)[C@@H](O)[C@H](N)[C@H]3O)[C@H](N)C[C@@H]2N)[C@H](N)[C@@H](O)[C@@H]1O,0.744% [at 29.1 µM]
19,CNCCc1ccccn1,-1.05%
20,Nc1ccc(C(=O)NCC(=O)O)cc1,0.0527%

# — PubChem BioAssay (Tox21)
